Test results taken from PubChem BioAssay (Tox21).
Records with an inconclusive call do not appear. Values without a mark were called inactive. The source made the active and inactive calls. Calls come from the whole dose curve; as a rule, active = well fitted cell-killing curve with a large enough effect in the repeat runs; inconclusive = weak or mixed curves, or effect the other way; inactive = flat fitted curve, though single readings scatter.

experiment: Nuclear factor erythroid 2-related factor 2/antioxidant responsive element (Nrf2/ARE) small molecule agonists: qHTS cell viability counter screen in human keratinocytes (AID 1919968); settings: KeratinoSens HaCaT ARE cells viability, CellTiter-Fluor, 24 h; series mostly up to 92.4 µM; activity change, negative = cytotoxicity: at the top concentration; note: nearly all actives have a fitted effect of over 55% in size
Source text: U.S. Tox21 Program National Center for Advancing Translational Sciences [NCATS] Division of Preclinical Innovation [DPI] U.S. Environmental Protection Agency [EPA] National Institutes of Environmental Health Sciences [NIEHS] National Toxicology Program [NTP] U.S. Food and Drug Administration [FDA] Tox21 Assay Overview: Oxidative stress has been implicated in the pathogenesis of a variety of diseases ranging from cancer to neurodegeneration. The antioxidant response element (ARE) signaling pathway plays an important role in the amelioration of oxidative stress. The KeratinoSens (Givaudan, Switzerland) is an in vitro test method which quantifies luciferase induction as a measure of activation of Keap1-Nrf2-antioxidationt/electrophile response element (ARE) dependant pathway in HaCaT human keratinocytes stably transfected with a selectable plasmid. The KeratinoSens assay is a cell-based assay with a reporter cell line to detect potential skin sensitizers by their ability to induce the Nrf2/ARE-response. The activation of the report gene under culture conditions can be detected by ONE-Glo Luciferase Assay System (Promega, Madison, WI). This cell line has been used to screen the Tox21 10K compound library to identify agonists that induce oxidative stress. The cytotoxicity of the Tox21 compound library against the KS-ARE cell line was tested in parallel by measuring the cell viability using CellTiter- Fluor assay system (Promega, Madison, WI) in the same wells.
Tox21 Assay Protocol Summary: HaCaT derived cell line KeratinoSens were dispensed at 1,500 cells/5uL/well in 1536-well white wall/solid bottom plates using a Multidrop Combi (ThermoFisher Scientific, Waltham, MA) dispenser. After the assay plates were incubated at 37 C/5% CO2 for 5 h, 23 nL of compounds dissolved in DMSO, positive controls or DMSO only was transferred to the assay plate by a pintool workstation (Kalypsys, San Diego, CA). The plates were incubated at 37 C/5% CO2 for 23 h, followed by addition of 1uL/well of CellTiter-Fluor reagent into the assay plates using a Flying Reagent Dispenser (Aurora Discovery, San Diego, CA) for cell viability readout that measures cytotoxicity. After 1 h incubation at 37 C/5% CO2 the fluorescence intensity was measured using a ViewLux (PerkinElmer, Shelton, CT) plate reader.
% is set by controls: 0 for no effect and ±100 for the full control effect; potency is the fitted concentration of half-maximal effect.

Row | SMILES | activity change, negative = cytotoxicity | Potency
1 | CN1C(C)(C)CCCC1(C)C | 0.27% [at 42.5 µM] | 
2 | CC(C)(C)c1cc(C=O)cc(C(C)(C)C)c1O | 2.87% [at 42.5 µM] | 
3 | Nc1nc2c(ncn2CCC(CO)CO)c(=O)[nH]1 | 1.31% [at 42.5 µM] | 
4 | FC(F)(F)C(F)(F)C(F)(F)C(F)(F)CCI | -0.922% [at 42.5 µM] | 
5 | COc1cc2nc(N3CCN(C(=O)C4CCCO4)CC3)nc(N)c2cc1OC (stereo not given) | -6.77% [at 42.5 µM] | 
6 | CN1CCC(=C2c3ccccc3C=Cc3ccccc32)CC1 | 5.17% [at 42.5 µM] | 
7 | C[N+]1(C)[C@@H]2CC(OC(=O)[C@H](CO)c3ccccc3)C[C@H]1[C@@H]1O[C@@H]12 (stereo not given in full) | -11.6% [at 42.5 µM] | 
8 | CCCCOCCOC(=O)COc1ccc(Cl)cc1Cl | -1.23% | 
9 | CCC(C)CCCC(C)(C)O (stereo not given) | -1.07% | 
10 | OC(CCN1CCCCC1)(c1ccccc1)c1ccccc1 | 0.457% [at 42.5 µM] | 
11 | COc1ccc2nc(NC(=O)Nc3ccccc3)sc2c1 | 9.97% [at 42.5 µM] | 
12 | Oc1ccc(Cl)c2cccnc12 |  | 0.531 µM (active)
13 | O=[N+]([O-])c1ccc2[nH]ncc2c1 | -6.71% | 
14 | CCCCOCCOC(=O)CCCCCCCCC(=O)OCCOCCCC | 0.669% | 
15 | CC(C)(Sc1cc(C(C)(C)C)c(O)c(C(C)(C)C)c1)Sc1cc(C(C)(C)C)c(O)c(C(C)(C)C)c1 | 10.2% [at 42.5 µM] | 
16 | CCC1(C)C(=O)N(Cl)C(=O)N1Cl (stereo not given) | -6.43% | 
17 | CCCCCCc1ccc(N)cc1 | -14.4% | 
18 | CCCCOc1cc(C(=O)NCCN(CC)CC)c2ccccc2n1 | 7.8% [at 42.5 µM] | 
19 | CCOC(=O)[C@H](C)O | 0.421% | 
20 | CC(C)CCCCCCOC(=O)c1ccc(C(=O)OCCCCCCC(C)C)c(C(=O)OCCCCCCC(C)C)c1 | 1.5% | 

Row | SMILES | activity change, negative = cytotoxicity | Potency
21 | CCCCCCCCCCCCCCN(C)C | 2.19% [at 19 µM] | 
22 | O=C(CCCCCCCCc1cccnc1)N1CCC(C=C(c2ccccc2)c2ccccc2)CC1 |  | 15.4 µM (active)
23 | O=c1[nH]c(=O)n([C@H]2C[C@H](O)[C@@H](CO)O2)cc1I | -14.4% [at 42.5 µM] | 
24 | CC(C)(C)c1cccc(O)c1 | 0.0169% | 
25 | NC(=O)NS(=O)(=O)c1ccc(N)cc1 | 3.57% [at 42.5 µM] | 
26 | O=Cc1ccccc1[N+](=O)[O-] | 1.83% | 
27 | CCCOC(=O)c1ccc(N)cc1 | 4.56% [at 42.5 µM] | 
28 | c1ccc(C(O[C@H]2CCCN(CCc3ccc4c(c3)OCO4)C2)c2ccccc2)cc1 | -20.6% [at 42.5 µM] | 
29 | BrC/C=C/CBr | -3.14% [at 19 µM] | 
30 | NS(=O)(=O)c1cc2c(cc1Cl)NC(C(Cl)Cl)NS2(=O)=O (stereo not given) | 2.4% [at 42.5 µM] | 
31 | C=C(C)c1ccccc1 | -1.77% | 
32 | CNC(=O)c1ccccc1Sc1ccc2c(/C=C/c3ccccn3)n[nH]c2c1 | -6.07% [at 42.5 µM] | 
33 | Cc1c[nH]c2ccccc12 | -13% [at 42.5 µM] | 
34 | CC(C)(O)c1ccccc1 | -1.2% | 
35 | CC(C)(C)NCC(O)COc1ccc(NC(=O)NC2CCCCC2)cc1 (stereo not given) | -16.1% [at 42.5 µM] | 
36 | CCCCCCCCCCCCOC(=O)c1ccc(O)cc1 |  | 43.6 µM (active)
37 | Cn1nnc2c(C(N)=O)ncn2c1=O | 4.33% [at 42.5 µM] | 
38 | On1nnc2ccccc21 | 4.16% | 
39 | Cc1nc(C)nc(N2C[C@@H](C)N(c3ccnc([C@@H](C)O)n3)[C@@H](C)C2)n1 | -0.79% [at 42.5 µM] | 
40 | CCOC(=O)CC(=O)c1cc(F)c(Cl)nc1Cl | -0.361% | 
